{
  "source": "PubChem BioAssay (NCI)",
  "note": "About 83,000 compounds went through this panel and 20% of them were active in at least one assay; those are over-represented in the sample as a whole.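 Percent growth is the endpoint: 0 to 100 indicates growth inhibition (40 means 60% inhibition), 0 means no net growth, and negative values indicate cell death.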 A number with no mark means an inactive call. Active and inactive are the calls of the source. Rule for the calls: active = growth percent below 10; inactive = the rest.",
  "data": [
    {"test_system": "RXF 393 renal", "assay": "NCI-60 one-dose screen, 48 h (100 = growth as untreated, 0 = no growth, -100 = all killed)", "conditions": "10 µM unless noted", "values": [
      {"compound": "CNCc1cccc2c1OCCOCCOCCN(CCN1CCOCC1)S(=O)(=O)c1ccc(cc1)-c1cnc(N)c(n1)C(=O)N2", "growth": "14.8%"},
      {"compound": "Cc1cnc(-c2ccc(-c3ccc(NC(=O)Nc4c(F)cc(F)cc4F)cc3F)c3c2C(=O)NC3)[nH]1", "growth": "21.5%"},
      {"compound": "Cc1cc(C)c(NC(=O)c2sc3nc4c(cc3c2N)CCCCCC4)c(C)c1", "growth": "65.8%"},
      {"compound": "O=C1NN(c2ccccc2)C(c2ccc3c(c2)OCO3)N2CCC[C@@H]12", "note": "(some centres not stated)", "growth": "117%"},
      {"compound": "C=C1C(=O)O[C@H]2[C@H]1CC/C(COC(=O)CCCCCCCCC(=O)OC/C1=C/CC[C@@]3(C)O[C@H]3[C@H]3OC(=O)C(=C)[C@@H]3CC1)=C\\CC[C@@]1(C)O[C@@H]21", "growth": "-86.6% (active)"},
      {"compound": "COc1ccc(C2N(c3cc(OC)c(OC)c(OC)c3)C(=O)C2(F)F)cc1F", "note": "(configuration not stated)", "growth": "49.4%"},
      {"compound": "C=C1C(=O)O[C@H]2[C@H]1CC/C(COC(=O)CCCCCCC(=O)OC/C1=C/CC[C@@]3(C)O[C@H]3[C@H]3OC(=O)C(=C)[C@@H]3CC1)=C\\CC[C@@]1(C)O[C@@H]21", "growth": "-72.8% (active)"},
      {"compound": "O=c1nc(-c2ccccc2)c2cc(-c3ccc(N4CCCC4)nc3)ccc2[nH]1", "growth": "81.2%"},
      {"compound": "O=C(Nc1nc(-c2ccccc2)cs1)c1cc(-c2ccc(Br)cc2)nc2ccccc12", "growth": "65.7%"},
      {"compound": "COc1ccc2nc3c(n2c1)C(=O)C(=O)c1ccccc1-3", "growth": "-16.9% (active)"},
      {"compound": "C=C1C(=O)O[C@H]2[C@H]1CCC(/C=N/c1ncc(Br)cc1N)=C\\CC[C@@]1(C)O[C@@H]21", "growth": "-79.3% (active)"},
      {"compound": "COC(=O)c1ccc(NC(=O)CSc2nc(-c3ccc(F)cc3)nc3ccccc23)cc1", "growth": "109%"},
      {"compound": "COc1ccc(C2C(c3ccccc3)C(=O)N2c2cc(OC)c(OC)c(OC)c2)cc1I", "note": "(configuration not stated)", "growth": "24.2%"},
      {"compound": "O=[N+]([O-])c1cccc(CN(Cc2cccc([N+](=O)[O-])c2O)c2ccccc2)c1O", "growth": "88.6%"},
      {"compound": "Nc1c(C(=O)Nc2ccccn2)sc2nc3c(cc12)CCCCCC3", "growth": "-8.82% (active)"},
      {"compound": "C[C@]12CC[C@@H]3c4ccc(O)cc4CC[C@H]3[C@@H]1C[C@H](O)C2", "growth": "100%"},
      {"compound": "COCCOCCOCc1n(Cc2ccc3ccccc3c2)c2ccccc2[n+]1Cc1ccc2ccccc2c1", "growth": "21.1%"},
      {"compound": "COc1ccc(C(=O)c2cc(F)c(F)c(OC)c2F)cc1OC(=O)CCl", "growth": "69.7%"},
      {"compound": "Nc1cccc(C(=O)Nc2ccc3c(O)c(N=Nc4ccc(N=Nc5ccc(S(=O)(=O)O)cc5)cc4)c(S(=O)(=O)O)cc3c2)c1", "growth": "121%"},
      {"compound": "O=C(Nc1ccccc1)NS(=O)(=O)c1c[nH]c(=S)[nH]c1=O", "growth": "127%"},
      {"compound": "CC(C)CSc1nc(Nc2ccccc2)c(C#N)c(-c2ccc(F)cc2)n1", "growth": "2.42% (active)"},
      {"compound": "CC(C)(C#N)c1cc(F)cc(C(=O)Nc2cc(Nc3ncccc3-c3ncnc4nc[nH]c34)ccc2F)c1", "growth": "34.1%"},
      {"compound": "COc1c(O)cc2oc3cc(O[C@@H]4OC(C)[C@@H](O)[C@H](O)C4O)c(CC=C(C)C)c(O)c3c(=O)c2c1CC=C(C)C", "note": "(some centres not stated)", "growth": "103%"},
      {"compound": "O=C(CCCC(=O)Nc1ccc(-n2nnc3cc(Cl)c(Cl)cc32)cc1)Nc1ccc(-n2nnc3cc(Cl)c(Cl)cc32)cc1", "growth": "48.1%"},
      {"compound": "Cn1cc(-c2ccc3c(c2)ncn3-c2ccc(CC(=O)Nc3cc(C(C)(C)C)on3)cc2)cn1", "growth": "-25% (active)"},
      {"compound": "CCC1S/C(=N\\N=C(/C)c2ccc[nH]2)N(c2ccccc2)C1=O", "note": "(configuration not stated)", "growth": "91.4%"},
      {"compound": "CC(=O)ON1CCCC(P(=O)(OCOC(=O)C(C)(C)C)OCOC(=O)C(C)(C)C)C1=O", "note": "(configuration not stated)", "growth": "-20.8% (active)"},
      {"compound": "Cc1cccc(C)c1Nc1nnc(-c2ccc(F)cc2)o1", "growth": "98.5%"},
      {"compound": "COc1ccc(C2=NN(c3ccc(S(N)(=O)=O)cc3)C(c3ccc(Cl)cc3)C2)c(O)c1", "note": "(configuration not stated)", "growth": "45.1%"},
      {"compound": "CC(=O)Nc1nc2c(c(N)c1C#N)C(c1cccc(Cl)c1)C1=C(CCCC1=O)N2c1sc2c(c1C#N)CCCC2", "note": "(configuration not stated)", "growth": "16.2%"},
      {"compound": "C#Cc1ccccc1NC(=O)c1sc2nc3c(cc2c1N)CCCCCC3", "growth": "92.9%"},
      {"compound": "C=C(C)[C@@H]1CC[C@]2(C(=O)N3CCN(C)CC3)CC[C@]3(C)[C@H](CC[C@@H]4[C@@]5(C)C/C(=C/c6ccco6)C(=O)C(C)(C)[C@@H]5CC[C@]43C)[C@@H]12", "growth": "45.2%"},
      {"compound": "CCCCC(=O)Nc1c(C(=O)Nc2ccccc2)sc2nc3c(cc12)C(OC(=O)CCCC)CCC3", "note": "(configuration not stated)", "growth": "95.2%"},
      {"compound": "C#CC[C@@H]1C[C@]2(C)[C@H]3CC[C@@H]4[C@H]5[C@H](C(=C)C)CC[C@]5(C(=O)O)CC[C@@]4(C)[C@]3(C)CC[C@H]2C(C)(C)[C@H]1O", "growth": "6.63% (active)"},
      {"compound": "Cc1ccc(-c2nc(C#N)c(S(=O)(=O)N(C)CCO)o2)cc1", "growth": "107%"},
      {"compound": "FC(F)(F)c1ccc2c(Nc3cccc(C4CC(c5ccccc5)=NN4c4ccc(Cl)cc4)c3)ccnc2c1", "note": "(configuration not stated)", "growth": "74.2%"},
      {"compound": "COc1ccc2nc(-c3ccc(OC)c(OC)c3)cc(-c3nnc(SCC(=O)Nc4ccc(/C(C)=N\\O)cc4)n3-c3ccccc3)c2c1", "growth": "79.1%"}
    ]}
  ]
}
